Data: PubChem BioAssay (Tox21)
The source made the active and inactive calls. Calls come from the whole dose curve.

Assay: qHTS assay to identify small molecule agonists of the sonic hedgehog signaling (Shh) pathway (AID 1259368); note: nearly all actives have a fitted effect of over 15% in size;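 for activity change: NIH/3T3-derived 3T3Gli1-Luc cells carrying a stable Gli1-driven firefly luciferase reporter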
Conditions: NIH/3T3 Gli1-Luc reporter, luciferase, 24 h; series mostly up to 92.4 µM; activity change: at the top concentration
Description: National Center for Advancing Translational Sciences [NCATS]
NIH Chemical Genomics Center [NCGC]
U.S. Environmental Protection Agency [EPA]
National Institutes of Environmental Health Sciences [NIEHS]
National Toxicology Program [NTP]
The sonic hedgehog (Shh) pathway is essential for normal embryonic development. Dysregulation of the Shh pathway can cause severe developmental defects in organs. Therefore chemicals that interfere with the pathway are potential developmental toxicants. A cell line designated 3T3Gli1-Luc (DMB/OARSA/CFSAN/FDA, Laurel, MD), a NIH/3T3 derived clone containing stably integrated Gli1-Luc reporter is used to detect chemical interference of the Shh pathway, by changes in the expression of the firefly Luc gene under the control of the Gli1 transcriptional response element. This cell line was used to screen Tox21 libraries for identifying and prioritizing the potential developmental toxicants that interfere Shh pathway.
3T3 Gli1-Luc cells were dispensed at 2,000 per well in 5uL of culture medium into white solid bottom 1536-well plates (Greiner Bio-One, Monroe, NC) using a Multidrop Combi (Thermo Scientific, Waltham, MA) dispenser. The assay plates were incubated at 37 C and 5% CO2 for 4hr, and then 23nL of compounds dissolved in DMSO and positive control were transferred using a Pintool station (Wako, San Diego, CA). The assay plates were incubated at 37C and 5% CO2 for 24hr. For luciferase read, 4uL of Amplite Luciferase reporter gene assay reagent (AAT Bioquest, Inc. Sunnyvale, CA) was added to each well of the assay plates using Flying Reagent Dispenser (FRD, Aurora Discovery, San Diego, CA) and incubated at room temperature for 30min. The luminescence signal was measured using a ViewLux plate reader (Perkin Elmer, Shelton, CT).
% is set by controls: 0 for no effect and ±100 for the full control effect; potency is the fitted concentration of half-maximal effect.

SMILES | activity change | Potency
CCCCOC(=O)CO | -0.391% (inactive) | 
CCCCCCCCCCCCOCCOCCOCCOCCOCCOCCOCCOCCOCCO | -0.687% [at 42.5 µM, hits give high values] (inactive) | 
Sc1nc2ccccc2s1 | 11.3% (inactive) | 
CCCCN(CCCC)CC(O)c1cc(Cl)cc2c1-c1ccc(Cl)cc1/C2=C/c1ccc(Cl)cc1 (stereo not given) | -4.77% [at 42.5 µM, hits give high values] (inactive) | 
O=C1CCc2ccc(OCCCCN3CCN(c4cccc(Cl)c4Cl)CC3)cc2N1 | -3.1% [at 42.5 µM, hits give high values] (inactive) | 
Fc1ccc(C(c2ccc(F)cc2)N2CCNCC2)cc1 | -1.86% [at 42.5 µM, hits give high values] (inactive) | 
COc1cccc2c1C(=O)c1c(O)c3c(c(O)c1C2=O)C[C@@](O)(C(C)=O)C[C@@H]3O[C@H]1C[C@H](N)[C@H](O)[C@H](C)O1 |  | inactive
CN1CCC[C@@H]1CCO[C@](C)(c1ccccc1)c1ccc(Cl)cc1 | -5.35% [at 42.5 µM, hits give high values] (inactive) | 
CC(CCc1ccccc1)NCC(O)c1ccc(O)c(C(N)=O)c1 (stereo not given) | -0.332% (inactive) | 
Nc1ccc(C(=O)O)c(O)c1 | 0.431% [at 42.5 µM, hits give high values] (inactive) | 
Oc1ccccc1O |  | inactive
O=C(O)Cc1ccccc1Nc1c(Cl)cccc1Cl |  | inactive
Cc1nc(-c2ccc(Cl)cc2)oc1COC(C)(C)C(=O)O | 0.0644% [at 42.5 µM, hits give high values] (inactive) | 
OC/C=C/CO | 0.168% (inactive) | 
ClCCl | -0.395% (inactive) | 
CN(C)CCN1CCN(c2cccc(Cl)c2)C1=O | 0.397% [at 42.5 µM, hits give high values] (inactive) | 
CCC(C)n1ncn(-c2ccc(N3CCN(c4ccc(OC[C@H]5CO[C@](Cn6cncn6)(c6ccc(Cl)cc6Cl)O5)cc4)CC3)cc2)c1=O (stereo not given in full) | -2.47% [at 42.5 µM, hits give high values] (inactive) | 
Oc1cc(Cl)cc(Cl)c1Cl | -2.85% (inactive) | 
COc1cc(C)ccc1O | 0.81% (inactive) | 
CCN(CC)C(=O)c1cc(S(=O)(=O)Cc2ccccc2)c(N2CCC(c3ccccc3)CC2)cc1N(CC)CCN(C)C | -15.1% [at 42.5 µM, hits give high values] (inactive) | 

SMILES | activity change | Potency
CCc1oc2ccccc2c1C(=O)c1cc(I)c(O)c(I)c1 | -3.34% [at 42.5 µM, hits give high values] (inactive) | 
CCC(=O)OC(=O)CC | 0.907% (inactive) | 
O=S(=O)(O)c1ccccc1/C=C/c1ccc(-c2ccc(/C=C/c3ccccc3S(=O)(=O)O)cc2)cc1 | -2.28% (inactive) | 
CCCCCCCCCCOC(=O)c1ccccc1C(=O)OCCCCCCCC | -0.012% (inactive) | 
Nc1ccc(NCCO)c([N+](=O)[O-])c1 | -0.0456% (inactive) | 
CC(C)Cn1cnc2c(N)nc3ccccc3c21 | 3.39% [at 18.9 µM, hits give high values] (inactive) | 
O=C(Oc1ccccc1)Oc1ccccc1 | 8.5% (inactive) | 
CC(C(=O)O)c1ccc2c(c1)[nH]c1ccc(Cl)cc12 (stereo not given) | 0.053% [at 42.5 µM, hits give high values] (inactive) | 
FC(F)(F)c1cccc(Cl)c1 | 1.66% (inactive) | 
CCCCCc1ccc(Cl)cc1 | -0.897% (inactive) | 
CCCCCCC1CCCC(=O)O1 (stereo not given) | 0.582% (inactive) | 
O=C1C(c2[nH]c3ccc(S(=O)(=O)O)cc3c2O)=Nc2ccc(S(=O)(=O)O)cc21 | -3.78% (inactive) | 
c1cnccn1 | -1.07% (inactive) | 
CN(C)[C@@H](CCOc1cccc2ccccc12)c1ccccc1 | -1.76% [at 42.5 µM, hits give high values] (inactive) | 
c1ccc(C(O[C@@H]2CCCN(CCc3ccc4c(c3)OCO4)C2)c2ccccc2)cc1 | -5.44% (inactive) | 
Cc1cc(C(C)(C)C)c(O)c(C)c1Cn1c(=O)n(Cc2c(C)cc(C(C)(C)C)c(O)c2C)c(=O)n(Cc2c(C)cc(C(C)(C)C)c(O)c2C)c1=O | -1.24% (inactive) | 
O=C(O)c1cc(N=Nc2ccc([N+](=O)[O-])cc2)ccc1O | 3.6% (inactive) | 
Oc1c(I)cc(Cl)c2cccnc12 |  | 38.5 µM (active)
O=C(c1ccc(O)c(O)c1)c1ccc(O)cc1O | -4.58% (inactive) | 
CC(=O)c1ccc(C(C)=O)cc1 | 0.203% (inactive) | 
